Reference: the supplement of paper PMC6555819

Columns and labels:
Assay in all cases: PBM binding z-score (relative to random genomic background probes); higher = stronger binding; sequences stand for … in GC…GCGATTGACAGCGTAGAATGAAGG
[1] = test system: FXR:RXRa (NR concentration 270 nM, RXRa partner concentration 90 nM)
Outline: (§1)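 The probes on custom Agilent 4×180K protein-binding microarrays were double-stranded, with 34-nt variable regions bearing direct-repeat seeds, single-nucleotide variants, half-site ablations and random human genomic background sequences. Incubation lasted 1 h with ligand-free nuclear receptor dimers in PBS pH 7.4, 2% milk, 0.02% Triton X-100, 1 mM DTT, 0.2 mg/mL BSA and 0.4 mg/ml salmon testes DNA. Antibodies against each partner (one per run) detected bound dimers, and fluorescence scans were regression-normalized. Binding z-scores take the random background probes as reference.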

[2] = test system: LXRa:RXRa (NR concentration 270 nM, RXRa partner concentration 90 nM)
Outline: as §1

[3] = test system: LXRa homodimer (NR concentration 270 nM)
Outline: as §1

[4] = test system: LXRb:RXRa (NR concentration 270 nM, RXRa partner concentration 90 nM)
Outline: as §1

[5] = test system: LXRb homodimer (NR concentration 270 nM)
Outline: as §1

[6] = test system: PPARa:RXRa (NR concentration 270 nM, RXRa partner concentration 90 nM)
Outline: as §1

[7] = test system: PPARg:RXRa (NR concentration 180 nM, RXRa partner concentration 90 nM)
Outline: as §1

[8] = test system: PPARg:RXRa 270nM:90nM, anti-RXR (NR concentration 270 nM, RXRa partner concentration 90 nM)
Outline: as §1

[9] = test system: PPARg:RXRa 30nM:10nM, anti-RXR (NR concentration 30 nM, RXRa partner concentration 10 nM)
Outline: as §1

[10] = test system: PPARg:RXRa 90nM:30nM, anti-RXR (NR concentration 90 nM, RXRa partner concentration 30 nM)
Outline: as §1

Sequence | PBM binding z-score [1] | PBM binding z-score [2] | PBM binding z-score [3] | PBM binding z-score [4] | PBM binding z-score [5] | PBM binding z-score [6] | PBM binding z-score [7] | PBM binding z-score [8] | PBM binding z-score [9] | PBM binding z-score [10]
AGTTAAAGTTCAGGACGAGGTAACGTAAAGCACG | 3.69 | 3.97 | 1.7 | 1.91 | 0.474 | 2.83 | 2.49 | 3.2 | 1.18 | 2.14
CTCGAAAGGTAGGTTGAGGTGAGTATACGGATAA | 0.719 | -0.128 | -0.2 | -0.0661 | -0.508 | 0.424 | 0.0538 | 0.173 | 0.0647 | 0.104
CGTAAAAGTTCAAGGTAACGTAACAGAAAGCAGC | 5.78 | 5.24 | 2.41 | 3.04 | 1.2 | 4.35 | 2.48 | 3.11 | 1.09 | 1.91
CCTACTGGGCCATCAGGTTATTGATATCAACGTT | 0.0751 | -0.156 | 0.178 | 0.293 | -0.502 | 0.918 | 1.23 | 1.98 | 0.473 | 1.4
TCATATAGGTAAATGCCAGGTGAAAGTCCGATCT | 1.31 | 1.12 | 0.378 | 0.902 | 0.0242 | 1.62 | 0.873 | 2.48 | 3.67 | 3.1
ACTAGTTGGTCTGCTGAGGTCACACACAATTCGG | 2.8 | 2.9 | 1.91 | 3.28 | 0.53 | 3.39 | 1.35 | 1.95 | 0.572 | 1.35
AGAATGAGGATAAGATCAGGGAAACAGAATACAT | 0.459 | -0.133 | -0.218 | -0.0492 | -0.342 | -0.0848 | 1.2 | -0.174 | 0.433 | 0.00747
GGTAGTTGGTCAGTAAAAGGTCACACACCGGTCG | 3.14 | 4.29 | 4.91 | 4.07 | 1.47 | 4.34 | 2.7 | 4.44 | 2.46 | 3.81
ATCGAAAGGTCGAGGTGAGTATAGAGAAAGGGAA | 4.21 | 3.57 | 0.072 | 2.77 | 0.504 | 4.79 | 3.78 | 3.66 | 1.28 | 2.62
GCTTCTAGATCAAGGTTAAGAAAGACTAAGCTAA | -0.054 | 0.652 | -0.313 | 0.697 | -0.427 | 1.58 | 0.749 | 1.77 | 0.224 | 1.13
TCTGCTAGGTCAACGATGGTCACCTAATCTGCTA | 3.57 | 2.97 | 0.264 | 2.05 | -0.183 | 3.49 | 2.96 | 3.36 | 1.98 | 2.76
ATCTCTAGGTAAAGATAGTTCATTGAATGCAAAT | 0.585 | 5.32 | 1.71 | 1.59 | 0.747 | 1.36 | 1.11 | 0.714 | 0.293 | 0.846
CCTACTGGGCTACGAAAGGTCATTGATTCAGTGA | 3.53 | 6.04 | 6.54 | 4.66 | 0.251 | 4.28 | 2.77 | 4.36 | 2.08 | 3.64
ATCTCTAGGTAAAGTTCGGTGAAAGATCGATAGA | 0.889 | 1.94 | 0.491 | 0.602 | 0.935 | 1.22 | 1.55 | 2.48 | 1.27 | 2.34
TCTTGTAGATCAATAGGAGGTTAAGAAAGATCGA | 0.54 | 1.36 | 0.474 | 0.851 | 0.157 | 1.36 | 0.389 | 1.57 | 2.93 | 2.25
CCTACTGGGCCACGAAAGGTCAGTGATTCAGTGA | 1.7 | 3.12 | 1.41 | 2.24 | -0.661 | 3.53 | 3.77 | 3.87 | 1.03 | 2.79
TCTATCAGTTGATTAGGGCAACCGAAACAGCGGA | -0.144 | 0.15 | -0.239 | 0.101 | 0.266 | 0.978 | 0.346 | 1.61 | 3.34 | 2.54
TCTTATAGGTAATACAGGTGAAAGTCGGCATCTA | 1.18 | 1.45 | 0.636 | 1.17 | 0.858 | 2.06 | 1.26 | 2.8 | 3.97 | 3.16
CGTCAAAGTTCAACTAAGGGAACGTAAAGCACGC | 6.99 | 6.08 | 3.68 | 3.74 | 1.85 | 4.93 | 4.78 | 5.73 | 1.94 | 4.2
CCTACTGGGCCAAAAGGGTCATTGATGCCGATAA | 2.19 | 2.17 | 0.372 | 2.58 | -0.642 | 3.78 | 3.54 | 4.35 | 1.7 | 3.87
CAAACTAGGTCACCGGAAGGTCAGAGTCCGCATG | 5.32 | 4.74 | 2.63 | 4.09 | 0.598 | 5.96 | 9.65 | 7.46 | 5.57 | 7.33
ACTAGCAGGCAAAGGGTCACTCAAGATTAGTCCG | 2.62 | 2.93 | 0.422 | 2.94 | -0.218 | 4.2 | 5.28 | 5.86 | 4.68 | 6.43
GATACAGAGTCAAGGCCAGAGTACGCGTATTGAT | -0.608 | -0.442 | -0.531 | -0.627 | -0.712 | -0.293 | 0.646 | -0.0744 | -0.0806 | -0.0588
